Source: PubChem BioAssay
SENP7 block: inhibitors of human SENP7 protease | actives 1.5% (n = 330,000) | Q9BQF6 | AID 434973 | inhibition, % at 5 µM | recombinant SENP7, Z-RLRGG-aminoluciferin luminescence, 40 min;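 active means inhibition above about 50% at the single test dose, limit read from the data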;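 further: plate controls were DMSO with enzyme for no effect and no enzyme buffer wells for full effect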
SENP8 block-1: inhibitors of human SENP8 protease | Q96LD8 | recombinant SENP8, Nedd8 substrate fluorescence | inhibition, % at 20 µM | actives 0.64% (n = 360,000) | AID 602440; in the data active means inhibition mostly above about 40%, no sharp cut-off; inactive means mostly below about 27%
Target sequence (Q96LD8 whole entry, looked up): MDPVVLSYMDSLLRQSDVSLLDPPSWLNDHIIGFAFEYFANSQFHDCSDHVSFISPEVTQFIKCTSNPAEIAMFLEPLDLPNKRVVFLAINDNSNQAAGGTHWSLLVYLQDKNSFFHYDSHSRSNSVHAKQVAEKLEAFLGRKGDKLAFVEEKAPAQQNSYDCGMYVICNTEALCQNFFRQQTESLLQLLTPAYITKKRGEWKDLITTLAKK
SENP8 block-2: SENP8 protease inhibition | Q96LD8 | purified SENP8, Z-RLRGG-aminoluciferin cleavage, luminescence | actives 1.2% (n = 330,000) | AID 2540 | inhibition, % at 10 µM; in the data active means inhibition above about 50%
HSP90 inh: inhibitors of HSP90 luciferase refolding in rabbit reticulocyte lysate | luciferase refolding luminescence, 3 h | inhibition, % at 5.6 µM | actives 0.91% (n = 290,000) | AID 1789;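 active means inhibition above the screen-wide mean plus 3 SD, computed separately per campaign, cut at about 16% in these data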;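 further: 0% = DMSO wells and 100% = 60 µM geldanamycin wells; inhibitors lower the luminescence because luciferase stays unfolded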
LGR2 antag: Drosophila LGR2 receptor signaling inhibition; HEK293 LGR2, CRE-luciferase, bursicon-stimulated, 4 h; inhibition, % at 9.99 µM; actives 0.35% (n = 380,000); AID 720647;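 active means drop in luminescence signal, shown as inhibition above about 50% in the replicate tests, limit read from the data, passing the limit was not always enough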;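 further: agonist challenge used bursicon conditioned medium at about half maximal strength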
SENP6 inh: blocks the human protease SENP6. inhibition, % at 10 µM. Q9GZR1. Recombinant SENP6 catalytic domain, aminoluciferin luminescence. actives 1.8% (n = 330,000);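 active means inhibition above about 50% at the single tested dose, limit read from the data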;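 further: plate controls were DMSO wells with enzyme for no effect and DMSO wells lacking enzyme for full effect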
Target sequence (Q9GZR1 628-1112 limits assumed): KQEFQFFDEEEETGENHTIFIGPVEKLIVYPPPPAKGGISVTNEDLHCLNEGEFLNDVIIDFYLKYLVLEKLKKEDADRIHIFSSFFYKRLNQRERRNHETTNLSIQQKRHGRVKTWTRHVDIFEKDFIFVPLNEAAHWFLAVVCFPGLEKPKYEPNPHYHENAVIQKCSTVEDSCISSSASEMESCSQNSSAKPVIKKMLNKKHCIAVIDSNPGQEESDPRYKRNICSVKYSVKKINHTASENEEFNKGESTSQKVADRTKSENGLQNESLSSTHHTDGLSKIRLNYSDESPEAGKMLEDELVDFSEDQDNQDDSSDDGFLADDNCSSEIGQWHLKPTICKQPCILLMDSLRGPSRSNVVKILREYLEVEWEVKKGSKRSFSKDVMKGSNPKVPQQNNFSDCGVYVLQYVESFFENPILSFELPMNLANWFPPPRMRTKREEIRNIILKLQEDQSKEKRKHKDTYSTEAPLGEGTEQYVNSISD
SENP8 confirm: human SENP8 inhibition, confirmed | shares compounds with SENP7 block | Recombinant SENP8, Z-RLRGG-aminoluciferin luminescence, 60 min | inhibition, % at 12.5 µM | actives 40% (n = 6,200);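 active means mean inhibition across replicates above about 50%, limit read from the data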
SENP6 conf: human SENP6 inhibition, confirmed; shares compounds with SENP7 block; recombinant SENP6, Z-RLRGG-aminoluciferin luminescence; inhibition, % at 12.5 µM; actives 58% (n = 6,200); AID 488915
SENP7 confirm: human SENP7 inhibition, confirmed. AID 488917. shares compounds with SENP7 block. inhibition, % at 12.5 µM. recombinant SENP7, Z-RLRGG-aminoluciferin luminescence, 40 min. actives 69% (n = 6,200)
Casp3 select: caspase-3 inhibition (SENP selectivity assay); shares compounds with SENP7 block; purified caspase-3, Z-DEVD-aminoluciferin luminescence, 60 min; inhibition, % at 12.5 µM; actives 60% (n = 6,200); AID 488918;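 active means mean inhibition above about 50%, limit read from the data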;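 further: plate controls were enzyme with DMSO for no effect and wells without caspase-3 for full effect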
Luc interf: interferes with luciferase luminescence in SENP counter-screen; shares compounds with SENP7 block; Pre-incubated SENP8/Z-RLRGG-aminoluciferin, luciferase luminescence interference; inhibition, % at 12.5 µM; actives 39% (n = 6,200); AID 488919;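 active means mean inhibition above about 50% when retested at one dose, limit read from the data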;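 further: plate controls were DMSO wells with completed reaction for no effect and substrate without enzyme for full effect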
* = called active by the depositor; ? = inconclusive; . = not tested or not shown. The list is not random: actives were taken first. Their share in the collection is about 2.3%.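 How the source made its calls, unless noted: active means mean inhibition above about 50% in the one-dose retest (limit read from the data); inactive means the rest.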

SMILES | SENP7 block | SENP8 block-1 | SENP8 block-2 | HSP90 inh | LGR2 antag | SENP6 inh | SENP8 confirm | SENP6 conf | SENP7 confirm | Casp3 select | Luc interf
COc1ccc(C(=O)Nc2cccc(OC)c2)cc1 | 92* | 5 | 79* | 5 | -29 | 86* | 2 | 92* | 101* | 96* | 91*
COC(=O)c1c(N)n(CCCN2CCOCC2)c2nc3ccccc3nc12 | 7 | -322 | 2 | -1 | . | 7 | . | . | . | . | .
CCC(COC)Oc1cc(NCc2ccccc2)c2ncn(C(C)C)c2c1 (stereo not drawn) | 73* | 11 | 77* | . | 104* | 84* | 42 | 71* | 23 | 5 | -3
Cc1ccc(-c2ccc3c(c2)O[C@@H](CN(C)S(C)(=O)=O)[C@H](C)CN([C@H](C)CO)S3(=O)=O)cc1 | . | . | . | . | -1 | . | . | . | . | . | .
CCOC(=O)C(C)On1c(-c2ccccc2)nc2ccc([N+](=O)[O-])cc21 (stereo not drawn) | 76* | 15 | 71* | 2 | . | 84* | 28 | 25 | 66* | 59* | 61*
O=C(Nc1ccsc1C(=O)O)c1ccc(Cl)cc1 | 88* | 2 | 91* | 7 | -51 | 94* | 95* | 96* | 101* | 96* | 95*
O=C(Nc1ccc(F)c(F)c1)c1ccc2c(c1)OCO2 | -5 | 5 | 67* | 0 | . | 71* | 73* | 74* | 91* | 76* | 48
COc1cccc(NC(=O)N(C)C[C@H]2Oc3cc(/C=C/c4ccccc4)ccc3S(=O)(=O)N([C@@H](C)CO)C[C@H]2C)c1 | . | . | . | . | 7 | . | . | . | . | . | .
O=C(O)c1ccc(-c2cccc([N+](=O)[O-])c2)o1 | -8 | 31 | -9 | 3 | 1 | -10 | . | . | . | . | .
CCC(=O)Nc1ccc(-c2cc3ccccc3oc2=O)cc1 | 8 | -413 | 0 | 0 | -28 | 6 | . | . | . | . | .
CC(C)[C@@H](CO)NC(=O)c1ccc2c3n(nc2c1)-c1ccccc1CO3 | 50 | -123 | 82* | . | 19 | 84* | 91* | 91* | 98* | 95* | 62*
CCCC1CCC(c2ccc(OCC)cc2)=CC1=O (stereo not drawn) | 28 | 6 | 42 | 8 | -29 | 65* | 20 | 24 | 71* | 34 | 39
COc1ccc2c(c1OC)C(=O)OC2Nc1nc(-c2ccc(-c3ccccc3)cc2)cs1 (stereo not drawn) | 63* | -308 | 69* | -2 | -38 | 83* | 51* | 49 | 56* | 38 | 74*
Oc1cccc(/C=N/Nc2cccc3cccnc23)c1 | 92* | -81 | 96* | -2 | -16 | -7 | 97* | 100* | 104* | 94* | 93*
C[C@@H]1CCCCO[C@H](CN(C)Cc2ccccc2)[C@@H](C)CN([C@@H](C)CO)C(=O)c2cc(NC(=O)Cc3ccccc3)ccc2O1 | . | . | . | . | 20 | . | . | . | . | . | .
O=C(C[C@@H]1C[C@@H]2c3cc(NC(=O)NC4CCCC4)ccc3O[C@@H]2[C@@H](CO)O1)NCCc1ccccc1 | . | . | . | . | 1 | . | . | . | . | . | .
Cc1cccc(S(=O)(=O)N2[C@@H]3CNC[C@H]2C3c2ccc(-c3cncnc3)cc2)c1 (stereo partly drawn) | . | . | . | . | -13 | . | . | . | . | . | .
Cc1cc(C)cc(NC(=O)N2CCc3ccccc3C2)c1 | 43 | 5 | 24 | 0 | -45 | 55* | 43 | 37 | 69* | 50* | 51*
Clc1ccc(-c2nc3n(n2)Cc2ccccc2-3)cc1 | 99* | 20 | 87* | 2 | . | 63* | -20 | 11 | 26 | 30 | 2
CC1(C)CC(=O)c2sc(NC(=O)c3ccccc3)nc2C1 | 57* | . | 55* | -2 | . | 40 | 60* | 51* | 65* | 75* | 64*
COc1ccccc1CN1C[C@@H](C)[C@H](OC)CN(C)C(=O)c2ccc(NC(C)=O)cc2OC[C@H]1C | . | . | . | . | 5 | . | . | . | . | . | .
C[C@H](CO)N1C[C@H](C)[C@H](CN(C)CC2CC2)Oc2ccc(NC(=O)Cc3ccccc3)cc2C1=O | . | . | . | . | 11 | . | . | . | . | . | .
O=C(O)CCCc1ccc2c(c1)CCc1ccccc1-2 | -14 | -29 | 34 | . | -21 | 50* | 77* | 76* | 88* | 68* | 81*
O=C1c2ccccc2C(=O)c2c(NCc3cccnc3)cccc21 | 1 | 19 | -9 | 0 | . | -14 | . | . | . | . | .
O=C(O)c1ccc(-c2noc(-c3ccccc3Cl)n2)cc1 | 88* | 9 | 97* | . | ? | 97* | 99* | 99* | 103* | 98* | 98*
SMILES | SENP7 block | SENP8 block-1 | SENP8 block-2 | HSP90 inh | LGR2 antag | SENP6 inh | SENP8 confirm | SENP6 conf | SENP7 confirm | Casp3 select | Luc interf
CCCCN1C=CC(=C2C(=O)c3ccccc3C2=O)C=C1 | 78* | 12 | 89* | 83* | . | 92* | -2 | 92* | 100* | 95* | 41
CC(C)NC(=O)c1ccc2c3n(nc2c1)-c1ccccc1CO3 | 78* | -112 | 78* | . | 37 | 77* | 88* | 87* | 98* | 94* | 81*
Cc1ccc(SCc2nc3ccccc3[nH]2)cc1 | 49 | -67 | 21 | -3 | . | 57* | 51* | 47 | 76* | 64* | 56*
c1ccc(COc2ccc(-c3csnn3)cc2)cc1 | 73* | 25 | 41 | -4 | . | 66* | 6 | 14 | 24 | 21 | 7
CO[C@@H]1CN(C)C(=O)c2cc(NS(C)(=O)=O)ccc2OC[C@@H](C)N(S(=O)(=O)CC(F)(F)F)C[C@H]1C | . | . | . | . | 3 | . | . | . | . | . | .
CC(=O)Nc1ccc(NC(=O)CCn2c(=S)oc3ccccc32)cc1 | -12 | 2 | -10 | 0 | 0 | -3 | . | . | . | . | .
C[C@H]1CCCCO[C@H](CN(C)Cc2ccccc2)[C@@H](C)CN([C@@H](C)CO)C(=O)c2cc(NS(=O)(=O)c3cn(C)cn3)ccc2O1 | . | . | . | . | -6 | . | . | . | . | . | .
O=C(O/N=C1\CCCc2ccccc21)c1cccs1 | 91* | 5 | 86* | -1 | -108 | 88* | -24 | 94* | 101* | 90* | 33
C[C@H](CO)N1C[C@H](C)[C@@H](CN(C)Cc2ccc(F)cc2)Oc2ncc(-c3ccccc3F)cc2C1=O | . | . | . | . | -23 | . | . | . | . | . | .
Cc1ccc(C(NC(N)=O)c2ccccc2)cc1 (stereo not drawn) | 54* | 12 | 9 | 3 | -28 | 3 | 4 | 1 | -2 | -2 | -2
Cc1noc(C)c1NC(=O)Nc1ccc2c(c1)CC(=O)N([C@@H](C)CO)C[C@H](C)[C@H](CN(C)S(=O)(=O)c1cn(C)cn1)O2 | . | . | . | . | -10 | . | . | . | . | . | .
CCN(CC)C(=O)C1CCCN(C(=O)c2ccc3nc(-c4cccc(OC)c4)oc3c2)C1 (stereo not drawn) | . | 10 | . | . | -32 | . | . | . | . | . | .
Oc1ccc(-c2cn3ccccc3n2)cc1O | -2 | -144 | -12 | -4 | -25 | -6 | . | . | . | . | .
COc1ccccc1S(=O)(=O)N[C@H]1CC[C@@H](CCNC(=O)C2CCCC2)O[C@@H]1CO | . | . | . | . | -15 | . | . | . | . | . | .
